# Measured values reported in PMC7862700, “An all-to-all approach to the identification of sequence-specific readers for epigenetic DNA modifications on cytosine”.
# Assays:
# Experiment in all cases: DAPPL (digital affinity profiling via proximity ligation, sequencing); 10 mM Tris-HCl pH 7.5, 50 mM NaCl, 1 mM DTT, 4% glycerol, room temperature, 30 min; GST-TFs on glutathione beads, 16-mer random dsDNA library, 0.1% formaldehyde crosslink after washing; high values mean tight binding
# Conditions in all cases: protein: recombinant; tags: N-terminal GST; dsDNA, one strand shown
# ELK1 = biological target: T1, ELK1 (Homo sapiens, UniProt P19419 1-428)
# T1 sequence: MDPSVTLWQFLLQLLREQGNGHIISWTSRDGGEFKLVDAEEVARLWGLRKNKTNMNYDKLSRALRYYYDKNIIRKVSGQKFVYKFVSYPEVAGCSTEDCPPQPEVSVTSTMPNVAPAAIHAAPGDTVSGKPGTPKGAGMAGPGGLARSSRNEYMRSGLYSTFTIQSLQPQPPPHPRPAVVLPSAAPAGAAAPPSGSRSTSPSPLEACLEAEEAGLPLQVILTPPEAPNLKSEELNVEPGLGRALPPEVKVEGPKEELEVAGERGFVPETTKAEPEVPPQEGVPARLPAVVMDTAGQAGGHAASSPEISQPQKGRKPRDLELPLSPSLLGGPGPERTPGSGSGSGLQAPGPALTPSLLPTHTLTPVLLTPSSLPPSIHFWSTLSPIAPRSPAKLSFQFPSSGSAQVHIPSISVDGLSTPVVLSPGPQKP
# Procedure, shortened: (§1)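 GST fusions of human transcription factors were expressed in yeast and captured with glutathione beads. Once given DNA barcodes and pooled alongside a tag-only sample, they were incubated for 30 min at room temperature with 200 nmole of a random double-stranded 16-mer DNA library in Tris/NaCl/DTT/glycerol buffer, then washed, crosslinked (0.1% formaldehyde), proximity-ligated, PCR-amplified and sequenced on an Illumina NextSeq500. The binding signal of each hexamer is its read frequency for a factor divided by its frequency for the tag-only sample.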
# GABPA = biological target: T2, GABPA (Homo sapiens, UniProt Q06546 1-454)
# T2 sequence: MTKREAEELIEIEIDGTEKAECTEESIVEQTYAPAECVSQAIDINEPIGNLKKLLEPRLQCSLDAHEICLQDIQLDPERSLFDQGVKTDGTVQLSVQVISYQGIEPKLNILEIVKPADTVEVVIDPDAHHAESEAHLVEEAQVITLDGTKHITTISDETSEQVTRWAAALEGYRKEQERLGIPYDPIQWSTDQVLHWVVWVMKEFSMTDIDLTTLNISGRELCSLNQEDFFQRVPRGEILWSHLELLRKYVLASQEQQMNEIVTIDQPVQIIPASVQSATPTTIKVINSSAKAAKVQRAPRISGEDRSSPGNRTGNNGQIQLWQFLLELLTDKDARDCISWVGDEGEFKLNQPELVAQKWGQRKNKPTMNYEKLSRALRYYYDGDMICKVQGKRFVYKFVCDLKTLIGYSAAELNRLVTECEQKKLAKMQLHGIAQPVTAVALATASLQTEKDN
# Procedure, shortened: as §1
# ERG = biological target: T3, ERG (Homo sapiens, UniProt P11308 1-479)
# T3 sequence: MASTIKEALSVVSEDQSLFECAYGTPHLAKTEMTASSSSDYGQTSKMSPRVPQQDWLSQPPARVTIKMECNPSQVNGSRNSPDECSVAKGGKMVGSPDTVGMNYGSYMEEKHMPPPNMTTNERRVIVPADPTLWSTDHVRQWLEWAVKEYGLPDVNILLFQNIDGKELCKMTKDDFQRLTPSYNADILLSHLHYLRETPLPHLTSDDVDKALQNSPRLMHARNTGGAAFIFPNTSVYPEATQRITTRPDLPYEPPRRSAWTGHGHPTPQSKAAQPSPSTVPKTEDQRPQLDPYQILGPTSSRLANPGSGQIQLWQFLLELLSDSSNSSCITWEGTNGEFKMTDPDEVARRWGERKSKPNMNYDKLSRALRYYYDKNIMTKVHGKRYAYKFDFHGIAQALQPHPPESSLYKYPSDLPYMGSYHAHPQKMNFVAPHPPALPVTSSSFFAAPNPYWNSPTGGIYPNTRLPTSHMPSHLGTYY
# Procedure, shortened: as §1
# ELF1 = ELF1 (Homo sapiens, UniProt P32519 1-619)
# Chain of ELF1 (P32519 whole entry): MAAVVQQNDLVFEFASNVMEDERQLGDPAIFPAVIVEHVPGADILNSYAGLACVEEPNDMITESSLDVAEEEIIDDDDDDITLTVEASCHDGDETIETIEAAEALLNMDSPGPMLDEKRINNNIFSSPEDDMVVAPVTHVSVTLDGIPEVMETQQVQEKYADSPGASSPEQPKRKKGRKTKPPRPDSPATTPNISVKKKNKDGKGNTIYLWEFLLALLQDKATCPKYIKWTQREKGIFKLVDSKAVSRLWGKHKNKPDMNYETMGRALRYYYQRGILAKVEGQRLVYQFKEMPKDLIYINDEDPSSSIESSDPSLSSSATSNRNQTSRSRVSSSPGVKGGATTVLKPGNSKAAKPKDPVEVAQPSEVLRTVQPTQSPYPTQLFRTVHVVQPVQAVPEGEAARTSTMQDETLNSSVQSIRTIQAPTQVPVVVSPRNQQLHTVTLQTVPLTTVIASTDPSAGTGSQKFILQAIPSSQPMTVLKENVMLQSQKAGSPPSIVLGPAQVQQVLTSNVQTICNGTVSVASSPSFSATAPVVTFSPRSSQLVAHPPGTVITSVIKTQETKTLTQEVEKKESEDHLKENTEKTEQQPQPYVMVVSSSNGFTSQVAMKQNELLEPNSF
# Procedure, shortened: as §1
# EHF = biological target: T4, EHF (Homo sapiens, UniProt Q9NZC4 1-300)
# T4 sequence: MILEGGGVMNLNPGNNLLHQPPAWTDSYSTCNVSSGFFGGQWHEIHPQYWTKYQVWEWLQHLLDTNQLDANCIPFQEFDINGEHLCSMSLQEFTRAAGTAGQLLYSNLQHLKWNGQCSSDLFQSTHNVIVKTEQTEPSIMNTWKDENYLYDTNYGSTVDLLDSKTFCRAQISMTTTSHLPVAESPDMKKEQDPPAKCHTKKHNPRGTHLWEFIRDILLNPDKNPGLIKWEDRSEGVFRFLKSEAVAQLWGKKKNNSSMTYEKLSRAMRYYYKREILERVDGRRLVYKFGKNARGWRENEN
# Procedure, shortened: as §1
# SPIB = SPIB (Homo sapiens, UniProt Q01892 1-262)
# Chain of SPIB (Q01892 whole entry): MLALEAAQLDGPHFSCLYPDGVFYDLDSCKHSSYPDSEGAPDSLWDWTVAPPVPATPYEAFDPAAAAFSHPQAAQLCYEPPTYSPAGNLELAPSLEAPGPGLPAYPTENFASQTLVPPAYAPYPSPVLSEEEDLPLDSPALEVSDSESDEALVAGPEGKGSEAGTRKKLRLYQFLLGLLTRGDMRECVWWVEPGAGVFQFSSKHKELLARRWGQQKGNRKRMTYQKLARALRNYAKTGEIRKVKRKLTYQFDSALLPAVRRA
# Procedure, shortened: as §1
# ELK3 = biological target: T5, ELK3 (Homo sapiens, UniProt P41970 1-407)
# T5 sequence: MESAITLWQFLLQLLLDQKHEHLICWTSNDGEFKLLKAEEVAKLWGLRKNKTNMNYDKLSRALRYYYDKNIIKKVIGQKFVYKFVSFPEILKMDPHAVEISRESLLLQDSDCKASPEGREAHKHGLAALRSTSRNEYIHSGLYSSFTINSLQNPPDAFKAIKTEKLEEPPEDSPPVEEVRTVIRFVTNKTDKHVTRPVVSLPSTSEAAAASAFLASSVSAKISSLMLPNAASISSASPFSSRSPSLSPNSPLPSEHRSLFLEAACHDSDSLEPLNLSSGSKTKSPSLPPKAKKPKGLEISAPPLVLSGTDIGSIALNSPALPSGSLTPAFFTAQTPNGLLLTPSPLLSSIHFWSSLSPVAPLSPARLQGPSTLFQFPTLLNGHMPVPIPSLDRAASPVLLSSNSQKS
# Procedure, shortened: as §1
# ETV5 = ETV5 (Homo sapiens, UniProt P41161 1-510)
# Chain of ETV5 (P41161 whole entry): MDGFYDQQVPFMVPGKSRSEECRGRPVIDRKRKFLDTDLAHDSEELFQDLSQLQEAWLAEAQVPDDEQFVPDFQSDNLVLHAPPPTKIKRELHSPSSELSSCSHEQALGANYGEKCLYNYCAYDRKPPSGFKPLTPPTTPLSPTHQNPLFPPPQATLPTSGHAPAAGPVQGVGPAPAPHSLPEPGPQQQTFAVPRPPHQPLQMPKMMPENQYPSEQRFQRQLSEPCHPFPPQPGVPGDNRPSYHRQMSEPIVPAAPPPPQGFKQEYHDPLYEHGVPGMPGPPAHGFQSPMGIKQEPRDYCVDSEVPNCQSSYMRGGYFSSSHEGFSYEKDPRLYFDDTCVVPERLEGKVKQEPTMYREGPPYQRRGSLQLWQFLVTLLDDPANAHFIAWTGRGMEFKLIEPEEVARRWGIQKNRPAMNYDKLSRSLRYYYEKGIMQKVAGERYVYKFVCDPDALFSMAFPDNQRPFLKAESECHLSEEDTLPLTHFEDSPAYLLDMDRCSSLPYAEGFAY
# Procedure, shortened: as §1
# SPIC = biological target: T6, SPIC (Homo sapiens, UniProt Q8N5J4 1-248)
# T6 sequence: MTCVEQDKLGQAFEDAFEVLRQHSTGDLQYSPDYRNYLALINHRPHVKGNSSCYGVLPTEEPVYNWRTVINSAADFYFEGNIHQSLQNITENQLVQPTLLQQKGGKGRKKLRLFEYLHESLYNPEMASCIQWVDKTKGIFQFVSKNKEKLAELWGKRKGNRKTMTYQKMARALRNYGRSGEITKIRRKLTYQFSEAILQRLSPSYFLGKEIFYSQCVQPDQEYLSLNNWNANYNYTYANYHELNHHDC
# Procedure, shortened: as §1
# ELF4 = ELF4 (Homo sapiens, UniProt Q99607 1-663)
# Chain of ELF4 (Q99607 whole entry): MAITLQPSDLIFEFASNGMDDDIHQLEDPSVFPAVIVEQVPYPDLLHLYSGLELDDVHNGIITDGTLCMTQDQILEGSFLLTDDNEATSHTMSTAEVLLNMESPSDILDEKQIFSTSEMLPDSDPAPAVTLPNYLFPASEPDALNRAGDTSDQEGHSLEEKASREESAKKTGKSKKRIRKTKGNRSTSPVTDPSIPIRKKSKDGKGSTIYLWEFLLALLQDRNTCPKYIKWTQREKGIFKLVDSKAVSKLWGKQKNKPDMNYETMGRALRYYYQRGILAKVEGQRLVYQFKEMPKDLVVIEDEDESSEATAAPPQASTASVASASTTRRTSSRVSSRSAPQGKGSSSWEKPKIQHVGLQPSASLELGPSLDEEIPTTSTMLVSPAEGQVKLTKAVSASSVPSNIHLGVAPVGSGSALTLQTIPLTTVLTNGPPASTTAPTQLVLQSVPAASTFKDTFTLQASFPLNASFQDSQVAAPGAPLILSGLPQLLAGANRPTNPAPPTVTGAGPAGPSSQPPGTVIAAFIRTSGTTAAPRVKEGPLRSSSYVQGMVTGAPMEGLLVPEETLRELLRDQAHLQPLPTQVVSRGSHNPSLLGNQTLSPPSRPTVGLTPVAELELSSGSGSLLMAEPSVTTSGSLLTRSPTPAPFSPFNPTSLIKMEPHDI
# Procedure, shortened: as §1
sequence,measurement,setting,value
CACAGC,binding signal,ELK1,"1.09 fold enrichment (6-mer frequency, TF over GST control)"
same,binding signal,GABPA,"1.02 fold enrichment (6-mer frequency, TF over GST control)"
same,binding signal,ERG,"1.03 fold enrichment (6-mer frequency, TF over GST control)"
same,binding signal,ELF1,"1.11 fold enrichment (6-mer frequency, TF over GST control)"
same,binding signal,EHF,"1.02 fold enrichment (6-mer frequency, TF over GST control)"
same,binding signal,SPIB,"1.05 fold enrichment (6-mer frequency, TF over GST control)"
same,binding signal,ELK3,"1.07 fold enrichment (6-mer frequency, TF over GST control)"
same,binding signal,ETV5,"1.01 fold enrichment (6-mer frequency, TF over GST control)"
same,binding signal,SPIC,"1.1 fold enrichment (6-mer frequency, TF over GST control)"
same,binding signal,ELF4,"1.08 fold enrichment (6-mer frequency, TF over GST control)"
